# Only some compounds are listed: those with a hit (about 4.6% of all), similar ones and a draw of the others.
# ADAM17 inh – inhibitors of human ADAM17; inhibition, % at 6.95 µM; P78536; recombinant ADAM17, EDANS/DABCYL FRET peptide cleavage; 0.83% of 370,000 active;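 active = inhibition above the mean of compounds lying between control limits plus 3 SD, set per campaign, cut at about 8.5% in these data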;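 also: 0% = DMSO-only wells as the low control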
# FAS TE block – FAS thioesterase (human) inhibition | inhibition, % at 15 µM | 0.67% of 360,000 active | recombinant FAS-TE, OMFH fluorogenic substrate, fluorescence endpoint | P49327;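 active = compounds whose normalised, plate-corrected inhibition of enzyme fluorescence in the single-dose primary screen is 50% or more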;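 also: 0% = DMSO with enzyme and 100% = substrate without enzyme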
# Target sequence (P49327 whole entry, looked up): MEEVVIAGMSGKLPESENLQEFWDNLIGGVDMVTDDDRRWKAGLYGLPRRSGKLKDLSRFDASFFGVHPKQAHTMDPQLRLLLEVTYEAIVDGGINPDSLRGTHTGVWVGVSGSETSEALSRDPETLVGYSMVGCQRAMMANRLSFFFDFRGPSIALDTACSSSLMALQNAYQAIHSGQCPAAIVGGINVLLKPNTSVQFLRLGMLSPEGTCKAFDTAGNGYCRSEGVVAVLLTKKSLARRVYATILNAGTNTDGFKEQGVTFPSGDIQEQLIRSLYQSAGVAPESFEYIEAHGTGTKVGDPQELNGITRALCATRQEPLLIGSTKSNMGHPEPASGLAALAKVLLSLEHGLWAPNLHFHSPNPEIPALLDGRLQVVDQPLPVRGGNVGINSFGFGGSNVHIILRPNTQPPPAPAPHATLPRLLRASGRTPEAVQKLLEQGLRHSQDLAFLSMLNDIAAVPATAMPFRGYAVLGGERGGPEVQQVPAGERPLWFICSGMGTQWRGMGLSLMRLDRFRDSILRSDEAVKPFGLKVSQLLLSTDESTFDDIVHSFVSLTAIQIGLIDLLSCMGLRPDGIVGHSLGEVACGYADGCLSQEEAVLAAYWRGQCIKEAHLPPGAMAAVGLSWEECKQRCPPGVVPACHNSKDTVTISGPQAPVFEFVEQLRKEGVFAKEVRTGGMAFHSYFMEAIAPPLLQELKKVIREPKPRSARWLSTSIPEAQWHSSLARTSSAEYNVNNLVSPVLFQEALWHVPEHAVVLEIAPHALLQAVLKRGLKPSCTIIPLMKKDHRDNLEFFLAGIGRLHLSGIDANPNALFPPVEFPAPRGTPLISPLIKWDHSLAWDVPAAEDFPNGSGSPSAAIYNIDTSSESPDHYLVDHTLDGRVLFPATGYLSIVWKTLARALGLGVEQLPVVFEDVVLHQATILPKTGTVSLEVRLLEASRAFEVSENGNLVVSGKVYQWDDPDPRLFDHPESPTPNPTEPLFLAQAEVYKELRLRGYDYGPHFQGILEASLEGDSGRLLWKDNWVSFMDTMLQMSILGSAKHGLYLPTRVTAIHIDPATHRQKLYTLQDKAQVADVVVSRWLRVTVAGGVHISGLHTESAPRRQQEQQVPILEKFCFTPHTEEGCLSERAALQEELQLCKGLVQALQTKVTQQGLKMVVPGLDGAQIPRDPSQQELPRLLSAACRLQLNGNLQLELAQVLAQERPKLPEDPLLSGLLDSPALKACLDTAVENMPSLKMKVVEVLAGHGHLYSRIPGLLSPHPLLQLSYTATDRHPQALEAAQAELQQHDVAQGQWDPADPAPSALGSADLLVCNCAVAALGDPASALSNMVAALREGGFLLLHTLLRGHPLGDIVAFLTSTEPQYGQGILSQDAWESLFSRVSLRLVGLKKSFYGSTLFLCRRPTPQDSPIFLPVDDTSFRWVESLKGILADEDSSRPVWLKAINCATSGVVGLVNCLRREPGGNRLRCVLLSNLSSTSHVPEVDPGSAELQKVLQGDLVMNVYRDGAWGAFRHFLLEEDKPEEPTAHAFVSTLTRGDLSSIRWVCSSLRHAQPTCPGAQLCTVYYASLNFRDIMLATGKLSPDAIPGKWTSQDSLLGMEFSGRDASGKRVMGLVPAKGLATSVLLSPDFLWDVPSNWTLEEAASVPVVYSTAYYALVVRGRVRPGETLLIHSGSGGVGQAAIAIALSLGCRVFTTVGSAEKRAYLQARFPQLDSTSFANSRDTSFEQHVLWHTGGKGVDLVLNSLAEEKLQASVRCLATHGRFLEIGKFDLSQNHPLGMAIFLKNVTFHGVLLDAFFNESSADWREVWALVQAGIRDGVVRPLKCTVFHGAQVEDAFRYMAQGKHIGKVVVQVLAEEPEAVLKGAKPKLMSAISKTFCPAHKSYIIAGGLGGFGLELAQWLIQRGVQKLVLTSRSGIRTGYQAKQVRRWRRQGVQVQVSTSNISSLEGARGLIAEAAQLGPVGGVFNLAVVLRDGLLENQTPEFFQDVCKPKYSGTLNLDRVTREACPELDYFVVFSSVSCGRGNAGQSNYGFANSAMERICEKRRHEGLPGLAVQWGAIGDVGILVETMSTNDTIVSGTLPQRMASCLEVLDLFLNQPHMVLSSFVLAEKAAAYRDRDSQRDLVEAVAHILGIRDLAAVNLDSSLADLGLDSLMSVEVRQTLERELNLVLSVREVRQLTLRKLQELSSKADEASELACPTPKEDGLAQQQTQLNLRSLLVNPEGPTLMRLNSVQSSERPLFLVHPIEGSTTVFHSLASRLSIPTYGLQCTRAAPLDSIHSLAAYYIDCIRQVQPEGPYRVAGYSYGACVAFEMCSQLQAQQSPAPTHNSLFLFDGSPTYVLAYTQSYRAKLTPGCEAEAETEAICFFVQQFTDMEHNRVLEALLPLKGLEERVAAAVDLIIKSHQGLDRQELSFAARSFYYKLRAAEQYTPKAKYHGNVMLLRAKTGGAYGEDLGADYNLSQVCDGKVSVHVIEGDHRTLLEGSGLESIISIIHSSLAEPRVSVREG
# NR3A LBD binder – modulators (binders) of human NR3A ligand-binding domain. NR3A LBD differential scanning fluorimetry, Tm shift; 0% = protein alone, 100% = glycine-bound protein. Tm shift relative to glycine control, % at 25 µM. 2.5% of 340,000 active;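 active = melting temperature shift of at least 10% of the positive control shift, at one fixed dose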
# KLK7 zymogen act – proKLK7 (human) activation, primary screen; purified proKLK7, EDANS-DABCYL substrate fluorescence; 100% is mature enzyme control, 0% vehicle; AID 652039; activation, % at 7 µM; 0.9% of 370,000 active;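 active = activation above the mean of all tested compounds plus 3 SD, computed per campaign excluding outliers beyond control limits, cut at about 13% in these data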
# ADAM10 inh – ADAM10 inhibition, QFRET primary screen; O14672; AID 720582; inhibition, % at 7 µM; recombinant ADAM10, EDANS/DABCYL FRET peptide cleavage, 3 h; 0.62% of 370,000 active;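 active = inhibition above a per-campaign cutoff equal to the mean of compounds falling between control-based bounds plus 3 SD, cut at about 20% in these data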;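 also: 0% = DMSO wells while the 100% control is not disclosed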
# * hit, by the source's call; i = inactive; nt = no result given.
SMILES,ADAM17 inh,FAS TE block,NR3A LBD binder,KLK7 zymogen act,ADAM10 inh
CC(C)CC(=O)N1CCN(c2ccc([N+](=O)[O-])c(NCc3ccccc3)c2)CC1,13*,27,4,1,18
COc1ccc(C(=O)C(=NNc2ccccc2)c2ccc(OC)cc2)cc1,-2,25,13*,0,0
COc1ccc2c(c1)CCCN2C(=O)C1CCCN(S(=O)(=O)c2ccccc2)C1 (centres undefined),-3,nt,nt,0,-8
O=[N+]([O-])c1cccc(/C=C/c2nc(C=Nc3ccc4ccccc4c3)c(O)o2)c1,1,-33,11*,1,-7
CN(CC(=O)Nc1cccc(F)c1)C(=O)c1cn(-c2ccccc2)nc1-c1ccc(F)cc1,6,31,35*,0,19
O=C(CCCSc1nc(-c2ccco2)cc(C(F)(F)F)n1)Nc1ccc2c(c1)OCO2,5,29,4,0,26*
CC(=O)Nc1ccc(NC(=O)c2nc(S(=O)(=O)Cc3ccccc3)ncc2Cl)cc1,0,23,3,1,4
Cc1ccccc1S(=O)(=O)N1CCCc2nc(-c3ccc(Br)cc3)ccc21,0,nt,nt,0,-1
CC(C)CNC(=O)c1cc([N+](=O)[O-])ccc1N1CCOCC1,3,-3,1,0,3
CC(C)(C)C1CCC(=NNc2ccc(S(N)(=O)=O)cc2[N+](=O)[O-])CC1 (centres undefined),0,18,16*,1,6
COC(=O)[C@H](Cc1ccccc1)NC(=O)NCC1CCCO1 (some centres undefined),-1,-3,14*,0,3
C[C@]12Cc3ccccc3C1CC1=N[C@@H](c3ccc(C(F)(F)F)cc3)O[C@@]13C[C@@H]2C(=O)N3Cc1ccncc1 (some centres undefined),-7,nt,nt,0,-27
CCOc1ccccc1Nc1ccnc2cc(Cl)ccc12,-4,13,228*,1,-14
Cc1ccc2nc(-c3ccc(SCC(=O)Nc4ccc5c(c4)OCCO5)nc3)[nH]c2c1,-57,-3,26*,-1,-138
COC(=O)C1CN(CC(C)C)CCS(=O)(=O)N1Cc1ccc(Cl)cc1 (centres undefined),1,nt,nt,1,12
Cc1cc(C)cc(NS(=O)(=O)c2ccc(NC(=S)NC(=O)c3cccs3)cc2)c1,6,28,24*,0,8
CC1(c2ccc3ccccc3c2)NC(=O)N(CC(=O)NCc2cccs2)C1=O (centres undefined),1,-4,1,0,2
NC(=S)n1[nH]c(-c2ccc([N+](=O)[O-])cc2)c(N=Nc2cccc([N+](=O)[O-])c2)c1=O,0,14,27*,0,-1
COc1ccc(C(=O)N/N=C/c2ccc(OC)c(OS(=O)(=O)c3ccccc3)c2)cc1,2,46,13*,0,10
Cn1c(=O)oc2cc(S(=O)(=O)N3CCN(c4ccccc4F)CC3)ccc21,-2,-17,12*,0,2
Cc1cc(=O)n(C)c2ccccc12,-3,-4,0,0,-9
Cc1cc(C(=O)O[C@H]2CCC[C@]3(C(=O)N(Cc4ccccc4)c4ccccc43)[C@H]2NC(=O)CCc2ccccc2)no1,2,nt,nt,1,4
O=C(COc1ccccc1[N+](=O)[O-])Nc1ccc(NC(=O)c2cc3ccccc3o2)cc1,-1,4,12*,0,5
Cn1cccc1CC(=O)NN=Cc1cccc(F)c1,-3,nt,nt,0,0
Cc1cc(C(=O)O[C@@H]2CCC[C@@]3(C(=O)N(Cc4ccccc4)c4ccccc43)[C@H]2NC(=O)CCc2ccccc2)no1,4,nt,nt,0,12
SMILES,ADAM17 inh,FAS TE block,NR3A LBD binder,KLK7 zymogen act,ADAM10 inh
Fc1ccc2[nH]c3c(N4CCc5ccccc5C4)ncnc3c2c1,-16,14,23*,-1,-50
N#Cc1c(-c2ccc(F)cc2)c2c([nH]c1=O)-c1ccccc1OC2,i,-1,1,12,i
NS(=O)(=O)c1ccc(CCNc2nc3c(-c4cccc(F)c4)nnn3c3ccccc23)cc1,-4,-2,15*,0,-46
CN(CCOC(=O)CSc1ccccc1)C1CN(Cc2cn(Cc3ccccc3F)nn2)S(=O)(=O)C1 (centres undefined),-2,nt,nt,0,2
O=C(C1CCN(c2nnc(N3CCCC3=O)s2)CC1)N1CCN(c2cccc(C(F)(F)F)c2)CC1,-5,-6,17*,0,1
CN(C(=O)COC(=O)c1cccc(S(=O)(=O)N2CCCCC2)c1)C1CCS(=O)(=O)C1 (centres undefined),-4,0,3,0,-11
Nc1c(Cl)ncnc1N/N=C/c1ccnc2ccccc12,-4,-3,13*,-1,-17
Nc1nc(-c2ccccc2)cs1,-5,-8,-6,0,2
Cc1ccc(C2=CC(=O)CC(C)(C)C2=O)cc1,-2,nt,nt,0,3
O=C(N[C@@H](Cc1cccnc1)C(=O)N1CCC[C@H]1C(=O)NCc1ccccc1)c1ccc(Cl)c(Cl)c1,0,nt,nt,0,2
COc1ccc(C)cc1NC1=C(Cl)C(=O)N(C2CCCCC2)C1=O,-6,27,6,0,8
O=[N+]([O-])c1ccc(O)c(/C=N\N=C2c3ccccc3-c3ccccc32)c1,-6,7,14*,-1,0
COc1ccc(COC(=O)c2cccc(S(=O)(=O)N3CCCC3)c2)cc1F,4,18,15*,0,0
COC(=O)[C@]12C[C@H](CC(=O)N3CCC(c4ccccc4)CC3)C(=O)N(CCC3=CCCCC3)C1=C[C@H](COCc1ccccc1)O[C@@H]2C,3,nt,nt,1,6
CCOc1ccc(C(=O)CCC(=O)N(CC)CC(=O)NCc2ccc(Cl)cc2)cc1,-5,9,13*,0,-2
CCC(CC)c1nnc(NC(=O)C23CC4CC(CC(NC(C)=O)(C4)C2)C3)s1,1,-2,2,0,0
COC(=O)[C@]1(C)N[C@H](CN(C)C(=O)Nc2ccc(OC)cc2)[C@@H]2C(=O)N(C)C(=O)[C@@H]21,0,-8,13*,0,5
Cc1[nH]c2ccccc2c1/C=N/NC(N)=S,-3,-5,-1,0,-4
O=C(Nc1cccc(Cl)c1Cl)c1cc(S(=O)(=O)NCCc2ccccc2)ccc1F,1,8,18*,0,14
Cc1ccccc1CC(=O)Nc1ccc2c(C)cc(=O)oc2c1,-101,-4,1,2,-306
O=C(Nc1nc(-c2cccs2)cs1)c1ccc(Cl)cc1,6,5,11*,0,4
O=C(Nc1nc(-c2ccccc2Cl)cs1)c1cccnc1,-5,0,10*,0,3

# Assay outcomes deposited in PubChem by several laboratories.
